Our source for the Potency and activity change, negative = cytotoxic values is PubChem BioAssay (Tox21).

SMILES strings stand for the structures. Results filed as inconclusive are left out. Entries that show only a call come without a potency. Unmarked numbers belong to inactive results. Active and inactive are the calls of the source. Calls follow the shape of the dose curve; as a rule, active = well fitted cell-killing curve with a large enough effect in the repeat runs; inconclusive = weak or mixed curves, or effect the other way; inactive = no such curve, though single readings can be large or run the other way.
Potency is read from the fitted curve at half-maximal effect.

The assay is described as follows: qHTS assay to identify small molecule antagonists of the thyroid receptor (TR) signaling pathway - cell viability counter screen (AID 743064). Also: nearly all actives have a fitted effect of over 50% in size. Conditions: GH3.TRE-Luc viability, CellTiter-Fluor, 24 h; series mostly up to 70.3 µM. From the text: National Center for Advancing Translational Sciences [NCATS]
NIH Chemical Genomics Center [NCGC]
U.S. Environmental Protection Agency [EPA]
National Institutes of Environmental Health Sciences [NIEHS]
National Toxicology Program [NTP]
U.S. Food and Drug Administration [FDA]
Thyroid receptor (TR), a nuclear hormone receptor, plays an important role in development, proliferation, differentiation, metabolism, brain function, and cardiovascular system. […] To profile the Tox21 10K compound library in TR signaling, a cell-based GH3-TRE-Luc assay (GH3.TRE-Luc cell line, developed by the laboratory of Dr. Albertinka J. Murk, Wageningen University) was used to measure the inhibition of TR. GH3 (rat pituitary tumor) cells stably expressing a TR activity sensor consisting of two TR response elements and a luciferase reporter gene. The cytotoxicity of the Tox21 compound library against the GH3.TRE-Luc cell line was tested in parallel by measuring the cell viability using CellTiter-Fluor assay (Promega, Madison, WI) in the same wells.
Tox21 Assay Protocol Summary:
GH3.TRE-Luc cells were dispensed at 1500 cells/4 uL/well into 1536-well white solid bottom plates using a Multidrop Combi dispenser (Thermo Fisher Scientific Inc., Waltham, MA). After the assay plates were incubated at 37 C for 4 hours, 23 nL of library compound or DMSO controls was transferred to the assay plates by a pintool station (Kalypsys, San Diego, CA), followed by addition of 1 ul of T3 (1 nM, final concentration in the wells) to stimulate TR transactivation. The assay plates were incubated at 37 C for 23.5 h, and then 1 uL of CellTiter-Fluor reagent (Promega, Madision, WI) of measuring cytotoxicity was added to each well using a Bioraptr Flying Reagent Dispenser (FRD) workstation (Beckman Coulter, Indianapolis, IN, USA). The plates were incubated at 37C and 5% CO2 for additional 30 min, and fluorescence intensity was measured by a ViewLux plate reader (PerkinElmer, Shelton, CT).
Turning to `CCCCCCCCOC(C)=O`, the Potency result was “inactive”.

Turning to `O=CO`, the activity change, negative = cytotoxic is -0.961% [at 8.44 µM]. For the molecule `C[C@H]1O[C@H](O[C@H]2[C@H](O)[C@@H](O)[C@@H](O[C@H]3[C@H](O)[C@@H](O)[C@H](O)O[C@@H]3CO)O[C@@H]2CO)[C@H](O)[C@@H](O)[C@@H]1N[C@H]1C=C(CO)[C@@H](O)[C@H](O)[C@H]1O`, the Potency entry was “inactive”. Same read-out and setting: the result for `CCCCC(=O)N(C)C` reads “inactive”.

Take `CCOC(=O)C(C)(C)C`: the Potency result was “inactive”. Consider `CNC(=O)C(c1ccccc1)c1ccccc1`, for which the Potency result is “inactive”. Consider `CC(C)COC(=O)/C=C/c1ccccc1`, for which the Potency entry is “inactive”.

With `c1ccc(CNc2ncnc3nc[nH]c23)cc1`, the Potency result is “inactive”. For `NS(=O)(=O)c1cc2c(cc1Cl)NC(CC1CCCC1)NS2(=O)=O` (stereo not given), the Potency result is “inactive”. For `CCOC(=O)OCC/C(SC(=O)OCC)=C(\C)N(C=O)Cc1cnc(C)nc1N`, the Potency result is “inactive”. In the case of `O=C1c2ccccc2-c2ccccc21`, the Potency entry is “inactive”. Same read-out and setting: the result for `CCS(=O)(=O)CCn1c([N+](=O)[O-])cnc1C` reads “inactive”; that for `O=C(Oc1ccccc1C(=O)O)c1ccccc1O`, “inactive”. The same measure, in the same setting: the result for `O=P(O)(O)OCC(O)CO` (stereo not given) reads “inactive”; that for `CC(=O)/C=C/c1ccco1`, “inactive”; that for `CC(C)COC(=O)COc1ccc(Cl)cc1Cl`, “inactive”. Turning to `O=C(COCCOCCOCC(=O)Nc1c(I)cc(I)c(C(=O)O)c1I)Nc1c(I)cc(I)c(C(=O)O)c1I`, the Potency result is “inactive”. On to `COc1ccc(N=Nc2cc(C)c(N=Nc3ccc(S(=O)(=O)O)cc3)cc2OC)cc1`, for which the Potency result is “inactive”. `O=C(O)c1ccccc1C(=O)OCc1ccccc1`: the Potency entry is “inactive”. `CC(C)(c1ccc(Oc2ccc3c(c2)C(=O)OC3=O)cc1)c1ccc(Oc2ccc3c(c2)C(=O)OC3=O)cc1`: the Potency entry is “inactive”. For `COC(/C=C(\C)CCC=C(C)C)OC`, the Potency entry was “inactive”. In the case of `CC(=O)Nc1ncc([N+](=O)[O-])s1`, the Potency entry was “inactive”.

As for `Cc1nc(C)nc(N2C[C@@H](C)N(c3ccnc([C@@H](C)O)n3)[C@@H](C)C2)n1`, the Potency result is “inactive”.

For `CCC(CO)CO`, the Potency entry is “inactive”.

With `COC(=O)CCC(=O)O`, the Potency result is “inactive”. Take `Cc1cccc(NC(=S)N(C)C)c1`: the Potency result is “inactive”.

As for `Cc1ncc([N+](=O)[O-])n1CC(O)CCl` (stereo not given), the Potency entry is “inactive”. For the molecule `Cc1nc([N+](=O)[O-])cn1-c1ccc([N+](=O)[O-])cc1`, the Potency result is “inactive”. Regarding `CN(C)CCOCCN(C)CCO`, the Potency result was “inactive”. Regarding `Cc1cc(C)cc([N+](=O)[O-])c1`, the Potency entry was “inactive”. On to `O=[Si]=O`, for which the Potency entry was “inactive”. The same measure, in the same setting: under `COC(OC)C(C)c1ccccc1` (stereo not given) stands “inactive”. In the case of `C=CCOc1c(Br)cc(C(C)(C)c2cc(Br)c(OCC=C)c(Br)c2)cc1Br`, the Potency result is “inactive”.

Regarding `Cc1ccc2c(c1)c1c3n2CCNC3CCC1` (stereo not given), the Potency was 11.9 µM (active). Same read-out and setting: under `CNC(=O)NC` stands “inactive”; under `CCCO`, “inactive”; under `COc1cc2c3cc1Oc1cc(ccc1O)C[C@@H]1c4c(cc(OC)c(O)c4Oc4ccc(cc4)C[C@@H]3N(C)CC2)CC[N+]1(C)C`, “inactive”. For `CCC(C)(CCC(C)C)C(=O)[O-].CCC(C)(CCC(C)C)C(=O)[O-].[Zn+2]` (stereo not given), the Potency result was “inactive”. For the molecule `Cc1ccc(S(=O)(=O)NC(=O)NC2CCCCCCC2)cc1`, the Potency result was “inactive”.

In the case of `CC(C)C(=O)c1ccccc1`, the Potency result is “inactive”.
